An excerpt weighted towards active compounds, which were near 3.7% of everything screened.
tim10-1 inh: tim10-1 yeast growth inhibition. S. cerevisiae tim10-1 ts strain growth, BacTiter-Glo, 24 h. actives 2.2% (n = 330,000). inhibition, % at 20 µM. AID 463190;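 active means inhibition of at least 40%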;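 further: mutant grown at 25 °C; 0% = DMSO wells with yeast and 100% = wells holding no yeast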
TIM10 inh: TIM10 yeast growth inhibition; S. cerevisiae TIM10 strain growth, BacTiter-Glo luminescence, 24 h; inhibition, % at 10 µM; actives 1.4% (n = 330,000); AID 463195;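 active means inhibition of 40% or more at the single tested concentration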;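 further: wild-type TIM10 isogenic control strain grown at permissive 25 °C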
tim23-1 inh: growth inhibitors of tim23-1 mutant yeast; S. cerevisiae tim23-1 growth, BacTiter-Glo luminescence, 24 h; inhibition, % at 20 µM; actives 1.3% (n = 330,000);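 active means growth inhibition of the mutant yeast at or above 50%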;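 further: temperature-sensitive mutant grown at 25 °C; plate controls were DMSO-treated mutant yeast for no effect and medium wells lacking yeast for full effect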
PfHsp90 yeast 2: reduces growth (ATP signal) of yeast expressing P. falciparum Hsp90; S. cerevisiae expressing PfHsp90, BacTiter-Glo ATP, 48 h; yeast lacking PDR1 and PDR3 efflux regulators; inhibition, % at 9.4 µM; actives 0.32% (n = 310,000);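 active means every replicate shows inhibition above about 80%, whatever the replicate mean, limit read from the data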;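 further: 0% = DMSO neutral controls and 100% = 20 µM radicicol positive controls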
NLRP3 yeast inh: NALP3 inhibition in yeast; Yeast reconstituted NLRP3/ASC/caspase-1, beta-gal luminescence, 24 h; inhibition, % at 10 µM; actives 0.39% (n = 330,000);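 active means inhibition of 50% or more; inactive means inhibition below 50%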;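 further: plate controls were induced DMSO wells for no effect and uninduced yeast grown without galactose for full effect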
tim10-1 confirm: tim10-1 yeast growth inhibition, confirmed; shares compounds with tim10-1 inh; S. cerevisiae tim10-1 ts strain growth, BacTiter-Glo, 24 h; inhibition, % at 20 µM; actives 56% (n = 7,400); AID 463213;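 active means inhibition of yeast growth at or above a set limit in either of two repeat tests at 20 µM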;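 further: tim10-1 mutant grown at permissive 25 °C to find synthetic lethal compounds; 0% = DMSO yeast wells and 100% = medium wells without yeast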
* marks the source's active call; other numbers are inactive results; nt = not tested or not shown.

SMILES | tim10-1 inh | TIM10 inh | tim23-1 inh | PfHsp90 yeast 2 | NLRP3 yeast inh | tim10-1 confirm
COc1ccc(C(=O)NC(=S)Nc2ccc(CN3CCOCC3)cc2)cc1Cl | 52.1* | 13.7 | 36.8 | -1.9 | 16.5 | -30.2
Cc1cc(C)n(-c2ccc(C(=O)Nc3nc4ccccc4s3)cc2)n1 | -9.7 | 0.0 | -3.6 | -1.5 | -5.6 | nt
CCOC(=O)c1nnsc1NC(C)=O | 6.4 | 0.0 | -7.3 | 52.5 | 5.5 | nt
CCCOc1ccc(/C=C/C(=O)N2CCOCC2)cc1 | 0.3 | -2.7 | 7.8 | 21.4 | 14.2 | nt
CN(C)c1ccc(/C=C/C(=O)c2ccc3c(c2)OCO3)cc1 | -7.1 | -11.8 | 13.2 | 2.9 | 33.0 | nt
O=C1/C(=C/c2ccc([N+](=O)[O-])cc2)CCc2ccccc21 | 36.5 | 32.4 | 40.5 | nt | 20.2 | nt
O=C1/C(=C/c2ccccc2F)SC(=S)N1CC(=O)N1CCCCC1c1cccnc1 (stereo not given) | 45.2* | 24.1 | 36.3 | -28.6 | 4.2 | 15.6
COc1ccccc1-c1cccc([C@@H]2C[C@H]3[C@@H](CN2)CON3C)c1 | nt | nt | nt | 4.7 | nt | nt
O=C(O)c1cccc(N2C(=O)/C(=C/c3ccc(SCc4ccc(Cl)cc4)o3)SC2=S)c1 | nt | nt | nt | -9.1 | nt | nt
O=C1Nc2ccc(Cl)cc2C(C#CC2CC2)(C(F)(F)F)O1 (stereo not given) | 33.7 | 30.3 | 46.3 | 5.1 | 25.0 | nt
COCCCNC(=O)c1c(N)n(/N=C/c2cccs2)c2nc3ccccc3nc12 | 41.5* | 28.0 | 14.7 | 0.7 | 5.9 | -3.0
O=C(Nc1nc(-c2ccccn2)cs1)c1ccc(Cl)s1 | 51.1* | -0.4 | 35.2 | 65.6 | -0.9 | 30.4
Cc1ccc(C2CC2C(=O)NNC(=S)Nc2cccc(C)c2)cc1 (stereo not given) | 48.9* | 32.4 | 23.2 | nt | 8.0 | 16.2
CCC(=O)NC(c1ccc(OC)c(OC)c1)c1cc(Cl)c2cccnc2c1O (stereo not given) | nt | nt | nt | -34.9 | nt | nt
Cc1cc(NC(=O)c2sccc2C)n(-c2nc3ccccc3[nH]2)n1 | 48.6* | 21.1 | 44.0 | 58.3 | 15.9 | 24.5
O=S(=O)(/C=C/c1ccccc1)n1cnc2ccccc21 | 44.4* | 37.6 | 29.0 | -0.7 | 8.8 | 32.3*
Cc1csc(=O)n1CC(=O)OC(C)C(=O)Nc1cccc(Cl)c1 (stereo not given) | -4.3 | 2.3 | -1.6 | -5.4 | 0.2 | nt
CNc1nc(-c2ccccc2)nc(-c2ccccc2)c1C#N | 8.9 | -5.3 | -0.3 | 13.4 | -4.9 | nt
O=S(=O)(NCc1ccco1)c1ccc2c(c1)Cc1ccccc1-2 | 45.1* | 34.4 | 25.8 | nt | 7.9 | 34.8*
Cc1sc(C(C2C(=O)CC(C)(C)CC2=O)C2C(=O)CC(C)(C)CC2=O)cc1[N+](=O)[O-] | 43.8* | 37.4 | 47.4 | 7.6 | 37.9 | 41.2*
COc1ccc(N2CCN(C(=O)COC(=O)Cc3c(F)cccc3Cl)CC2)cc1 | 45.0* | 16.5 | 39.2 | -17.1 | 19.1 | 23.9
CC(C)(C)c1ccc(OC(=O)CN2C(=O)C3C4CCC(C4)C3C2=O)cc1 (stereo not given) | 41.7* | 24.3 | 26.4 | -56.1 | 18.1 | 25.9
CCC(=O)Nc1ccc(C(=O)OCc2ccccc2)cc1 | 40.9* | 35.0 | 31.8 | nt | 14.8 | 36.5*
CCOC(=O)N1CCC(NC(=O)c2ccc3c(c2)N=C(C)c2c(C)ccc(C)c2S3)CC1 | 44.1* | 22.0 | 44.9 | -17.3 | 26.1 | 2.5
Cc1cc(C(=O)Nc2ccc3ccccc3c2)oc1C | 20.3 | 27.1 | 46.0 | 11.4 | 43.3 | nt
SMILES | tim10-1 inh | TIM10 inh | tim23-1 inh | PfHsp90 yeast 2 | NLRP3 yeast inh | tim10-1 confirm
C=CC1=CCN(S(=O)C(C)(C)C)[C@H]1CCO (stereo not given in full) | nt | nt | nt | -22.0 | nt | nt
CCOC(=O)CSc1nc(C2CC2)nc2ccccc12 | 40.2* | 20.2 | 28.9 | -10.8 | 32.2 | 2.6
COc1ccccc1-c1nc(-c2ccccn2)no1 | 20.7 | 19.1 | 19.5 | 54.0 | 11.1 | nt
CCCNC(=O)C(Cc1ccccc1F)NC(=O)c1ccccn1 (stereo not given) | 15.9 | 8.9 | 18.2 | -8.8 | 18.5 | nt
COC(=O)C1C2CC(=O)C(C2)C1C(=O)OC (stereo not given) | nt | nt | nt | -49.2 | nt | nt
CCN(Cc1ccccc1)S(=O)(=O)c1ccc(C(=O)N(CCCN(C)C)c2nc3c(C)c(C)ccc3s2)cc1 | 46.1* | 5.4 | 28.2 | 14.3 | 18.9 | -1.8
Cc1ccc(/C=C/c2onc(C)c2S(=O)(=O)N2CCC(C(=O)N3CCCCC3)CC2)cc1 | -10.7 | -64.0 | -12.9 | -75.7 | 37.4 | nt
O=C(NC(=S)Nc1ccc(N2CCOCC2)cc1)c1ccccc1 | 28.3 | 5.7 | -1.1 | 9.7 | 31.7 | nt
Cc1cc(C)n(CC(O)Cn2c3ccc(Br)cc3c3cc(Br)ccc32)c(=O)n1 (stereo not given) | 56.4* | 22.8 | 45.7 | -6.9 | 7.2 | 52.0*
CN(NS(=O)(=O)c1ccc(Cl)cc1)c1ncc(C(F)(F)F)cc1Cl | 42.5* | 13.9 | 27.1 | -9.4 | 23.3 | 26.2
Cc1ccc(C(=O)c2c(C)oc3c2C(=O)C(=O)c2ccccc2-3)cc1 | 22.1 | 23.2 | 37.6 | nt | 6.4 | nt
CC(C)(C)Cc1nc2ccccc2n1CCc1ccccc1 | 41.2* | 37.0 | 35.7 | -13.7 | 16.6 | 27.4
O=[N+]([O-])/C=C\c1ccc(N2CCOCC2)cc1 | 11.0 | 13.7 | 16.9 | -7.8 | 9.5 | nt
CSc1ccc2nnc(-c3cccc(F)c3)n2n1 | 48.5* | 19.7 | 48.3 | -6.6 | 8.6 | 41.4*
Oc1cc(Br)ccc1C=Nc1ccc(N2CCCCC2)cc1 | 42.1* | 19.4 | 49.7 | -9.4 | 23.4 | 25.6
COC(=O)c1ccsc1NC(=O)CCS(=O)(=O)c1ccccc1 | 41.5* | 5.9 | 41.1 | 4.2 | -3.5 | 20.9
CN(CC(=O)O/N=C(\N)c1ccc([N+](=O)[O-])cc1)S(=O)(=O)c1ccc2ccccc2c1 | 45.3* | 34.0 | 34.4 | nt | 8.3 | 47.0*
Cc1cc(NC(=O)c2cccs2)n(-c2nc3ccccc3[nH]2)n1 | 24.3 | 20.9 | -26.1 | 14.7 | 26.5 | nt
Cc1cccn2c(=O)c3cc(S(=O)(=O)c4ccc(Br)cc4)c(=N)n(C4CCCC4)c3nc12 | 40.6* | -0.7 | 31.3 | -21.2 | 2.3 | -9.9
COc1ccccc1/C=C/[C@@H]1C[C@H]2CN(Cc3cccc(Cl)c3)C(=O)[C@]23CCCN13 | 43.0* | 19.7 | 26.8 | -11.8 | 13.2 | 26.3
CC(=O)Nc1ccc(SCC(=O)c2cc(C)ccc2C)cc1 | 19.6 | -0.2 | 31.9 | -9.3 | 28.9 | nt
COc1cccc2[nH]c3c(N4CCC(C)CC4)ncnc3c12 | 41.5* | 19.4 | 23.2 | -13.6 | -0.2 | 23.9
CCC(C)c1ccc(S(=O)(=O)N2CCN(C(=O)c3ccc(Cl)c(S(=O)(=O)N4CCOCC4)c3)CC2)cc1 (stereo not given) | nt | nt | nt | 2.8 | nt | nt
N/C(=N\OC(=O)c1ccc(Cl)cc1)c1ccn[nH]1 | 20.8 | 31.5 | 31.4 | -3.2 | 4.7 | nt

Source: PubChem (several laboratories)
